High-throughput results (PubChem BioAssay)
Rows were chosen to be rich in hits. Some 4.8% of all compounds tested hit in one or more screens of this group.
USP2a block: qHTS Assay for Inhibitors of Ubiquitin-specific Protease USP2a Using CHOP2 as the Reporter | USP2 core, Ub-CHOP2 coupled fluorogenic reporter, 485/531 | Potency, µM (titrated, usually from 38.3 µM), inactives show top-dose activity change, negative = inhibition, hits mostly inhibitors | 0.01% of 330,000 active;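 note: potency is the fitted concentration of half-maximal effect; plate controls were DMSO wells for no effect and full inhibition by NEM control for full effect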
Target sequence (O75604 whole entry, looked up): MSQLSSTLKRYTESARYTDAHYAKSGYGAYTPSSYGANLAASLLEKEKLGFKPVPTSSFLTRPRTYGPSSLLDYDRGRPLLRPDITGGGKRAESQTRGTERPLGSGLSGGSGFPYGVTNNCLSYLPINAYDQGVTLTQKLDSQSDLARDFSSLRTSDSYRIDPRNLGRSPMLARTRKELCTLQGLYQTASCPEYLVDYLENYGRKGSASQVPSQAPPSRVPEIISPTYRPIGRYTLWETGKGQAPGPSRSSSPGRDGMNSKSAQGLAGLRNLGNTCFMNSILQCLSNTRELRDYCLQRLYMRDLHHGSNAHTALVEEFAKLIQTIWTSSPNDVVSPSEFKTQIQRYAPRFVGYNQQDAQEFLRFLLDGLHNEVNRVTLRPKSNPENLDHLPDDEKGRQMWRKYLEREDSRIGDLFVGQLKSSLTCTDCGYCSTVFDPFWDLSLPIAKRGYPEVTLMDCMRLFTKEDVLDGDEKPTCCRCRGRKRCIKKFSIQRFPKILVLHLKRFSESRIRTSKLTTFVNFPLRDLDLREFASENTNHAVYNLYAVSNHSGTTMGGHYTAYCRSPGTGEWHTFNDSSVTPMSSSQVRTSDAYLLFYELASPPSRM
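USP2 core (10nM final) preincubated 30min RT with compound in 20mM Tris-HCl pH 8.0, 2mM CaCl2, 2mM beta-mercaptoethanol, 0.05% CHAPS; 25nM Ub-CHOP2 plus 25nM reporter substrate added, fluorescence (Ex485/Em531) read after 60min.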
ATXN2 expr inh: Primary qHTS for Inhibitors of ATXN expression; HEK-293 ATXN2-luciferase reporter, luminescence, 24 h; Potency, µM (highest dose often 57 µM), for inactives: at the top dose activity change, negative = inhibition, most hits filed as inhibitors; 0.72% of 360,000 active; AID 1745845, 2022; note: potency is the fitted concentration of half-maximal effect; % is set by controls: 0 for no effect and ±100 for the full control effect; nearly all actives have a fitted effect of over 55% in size
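ATXN2-luciferase reporter cells (luciferase flanked by upstream and downstream ATXN2 gene portions) were treated 24 h at 37 °C with compounds at up to 57 uM. SteadyGlo luminescence gave expression; GF-AFC fluorescence gave viability.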
ATXN viability: Viability Counterscreen for Primary qHTS for Inhibitors of ATXN expression; S2 cells (HEK-293 line with an ATXN2-luciferase reporter) viability, CellTiter-Fluor protease fluorescence, 24 h; 0.49% of 400,000 active; Potency, µM (titrated, usually from 56.7 µM), usual class: cytotoxic; note: potency is the fitted concentration of half-maximal effect; nearly all actives have a fitted effect of over 40% in size
USP1 inh: Inhibitors of USP1/UAF1: Primary Screen. recombinant USP1/UAF1, Ub-Rhodamine cleavage fluorescence. Potency, µM (series often up to 57.1 µM), for inactives: at the top dose activity change, negative = inhibition, hits mostly inhibitors. 0.23% of 390,000 active. AID 743255, 2014; note: potency is the fitted concentration of half-maximal effect; % is set by controls: 0 for no effect and ±100 for the full control effect; nearly all actives have a fitted effect of over 60% in size
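In this screen, compounds sit with the deubiquitinase complex (1nM) for 15 min at room temperature before Ub-Rho is added at 150nM final. Fluorescence rise is then followed for 6 reads every 60 seconds.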
IL-1B inflam inh: qHTS for Inhibitors of Inflammasome Signaling: IL-1-beta AlphaLISA Primary Screen; THP-1 LPS/ATP IL-1B secretion, AlphaLISA, 16 h; stronger effect = lower value; activity change, % at 57.5 µM; 4.7% of 360,000 active; in the data active = activity change below about -50%; inconclusive = mostly about -30% to -49%; note: % is set by controls: 0 for no effect and ±100 for the full control effect
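Secreted IL-1B measured by AlphaLISA bead assay after 16 h compound exposure of THP-1 cells; compounds (final up to 57.5 uM) added 1 h before LPS (250 ng/mL) and ATP (1.25 mM) stimulation; lower signal means less secretion.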
Active calls of the source: *; i = inactive; u = inconclusive; x = no result given; ! = a repeat was not active. Unless noted, calls come from the whole dose curve; as a rule, active = well fitted curve in the direction sought with a large enough effect; inconclusive = small, poorly fitted or top-dose-only effect, or another doubt; inactive = no such curve, though single readings can be large; an effect the other way counts as inactive or inconclusive.

SMILES | USP2a block | ATXN2 expr inh | ATXN viability | USP1 inh | IL-1B inflam inh
COC(=O)c1ccccc1-c1cc(C)cc2c1OC(CNC(=O)c1cc(C)n(C)n1)C2 (stereo not given) | x | x | i | x | x
Cc1ccc2nsnc2c1NC(=O)CCl | 3% | 0% | i | -2% | -24
N#Cc1ccc(COC(=O)CCc2c[nH]c3ccccc23)cc1 | -1% | 5% | i | -17% | -6
Cn1cc(S(=O)(=O)c2ccccc2)c(=O)c2cc(Cl)ccc21 | 4% | -10% | i | -18% | -19
COc1ccc(CCN(C)C(=O)c2cc(=O)c3ccccc3o2)cc1OC | 2% | 4% | x | -3% | -54*
CCOC(=O)/C=C/C(=O)Nc1ccc(-c2nnc3n2CCCCC3)cc1 | -1% | 7% | i | -8% | u
COc1ccc(NC(=O)c2cc(-c3ccccc3)nc3c2cnn3C(C)C)cc1 | -1% | 7% | i | -22% | -70*
C#CC(=O)N(c1ccc(OC)cc1OC)C(C(=O)NC1CCCC1)c1cccs1 (stereo not given) | 0% | 1.8µM* | x | -20% | -102*
Cc1ccc(CN2Cc3cccc4c3[C@@H](CC2=O)[C@H](O)[C@H](O)C4)cc1 | 1% | 6% | i | -31% | 4
COc1ccccc1-c1ccc(SCc2ccccc2F)nn1 | 1% | 97% | i | u | -60*
O=C(CSc1nc2c(sc3ccccc32)c(=O)n1CCO)NCc1ccco1 | 0% | 7% | i | -11% | 19
C=C(C)C(=O)Oc1ccc(N2C(=O)[C@@H]3C4C=CC(C4)[C@@H]3C2=O)cc1 | 3% | 2% | i | u | -99*
CCc1ccc(CN(C)C(=O)c2cc(COc3c(F)cccc3F)on2)cc1 | -1% | 7% | i | -17% | -58*
CSc1ccccc1CNc1nc(NCC2CC2)nc2ccsc12 | x | u | 14µM* | x | -106*
C/C(=N\NC(=O)C1COc2ccccc2O1)c1ccccn1 (stereo not given) | 1% | 3.5µM* | u | 0% | 0
CN(CC(=O)Nc1ccc(Cl)c(Cl)c1)Cc1nnc(-c2ccc(F)cc2)o1 | -5% | -14% | i | -9% | -58*
CCOc1ccc(CCN2C(=O)C(=O)N([C@@H](CC(C)C)CN3CCC[C@@H]3CN3C(=O)C(=O)NC[C@@H]3Cc3ccccc3)C[C@@H]2CC(C)C)cc1 | x | u | x | -15% | u
Fc1ccc(COc2ccc(Br)cc2CNCC2CCCO2)cc1 (stereo not given) | -6% | u | i | -1% | -74*
CCOC(=O)C1CCCN(C(=O)c2cc(C)oc2C)CC1 (stereo not given) | x | 14% | i | x | 1
C#Cc1ccccc1OCCCN1CCC(C(O)(c2ccccc2)c2ccccc2)CC1 | x | 32µM* | 40µM* | x | 0
Cc1ccc(OCC(=O)Nc2ccc(N3CCN(C(=O)c4ccco4)CC3)cc2)cc1 | 2% | -25% | i | -5% | -59*
Cc1ccc(-c2nnc(OCc3nc4ccccc4n3C)c3ccccc23)cc1 | x | -13% | i | -15% | 13
Cc1ccc2[nH]c(=O)c(CN(CCN3CCOCC3)C(=O)Nc3ccc(F)cc3)cc2c1 | 1% | -12% | i | -17% | -19
O=C(N/N=C/C(Cl)=C/c1ccc([N+](=O)[O-])cc1)C(=O)Nc1ccc(C(=O)O)cc1 | -3% | 1% | i | -17% | -52*
O=C1CCCc2c1sc1nc3n(c(=O)c21)CCCCC3 | -1% | 90% | u | -18% | 2
SMILES | USP2a block | ATXN2 expr inh | ATXN viability | USP1 inh | IL-1B inflam inh
CCCCNC(=O)C1(C)CCN1C(=O)c1cc(-c2ccccc2)cs1 (stereo not given) | x | 20% | i | x | 45
Cc1cccc2sc(N(CCCN(C)C)C(=O)c3ccc4ncsc4c3)nc12 | 1% | x | u | -25% | u
Cc1cccc2cc(CN(CC3CCCO3)C(=O)C3CC3)c(N(C)C)nc12 (stereo not given) | x | x | i | x | x
Nc1nccc(-c2ccc3noc(-c4ccc(Cl)cc4)c3c2)n1 | x | -18% | x | x | x
CC(=O)Nc1ccc(NC(=O)COc2cc(O)c3c(c2)OC(C)(C)CC3=O)cc1 | -2% | 25% | i | 7% | -11
CCN(CC)c1c([N+](=O)[O-])c(=O)n(C)c2ccccc12 | -2% | -12% | i | -4% | 0
Cn1ncc(Cl)c(Oc2ccc(Cl)cc2)c1=O | 4% | 4% | i | 0% | -90*
CCCCCC(=O)Nc1ccc(-c2csc(N)n2)cc1 | 0% | 17% | i | -9% | -76*
N#Cc1ncc(-c2ccc3c(c2)OCCOCCOCCOCCO3)nc1C#N | 4% | 14% | u | -22% | -103*
CCCCN(CCCC)C(=S)N/N=C/c1c(C)[nH]n(-c2ccccc2)c1=O | -2% | u | i | -20% | 92
Cc1cc2c(c(-c3ccc4nc(C)ccc4c3)c1)OC(CNC(=O)Cc1ccn(C)c1)C2 (stereo not given) | x | x | i | x | x
COc1ccc(-c2coc3c(C(=O)NCc4ccco4)cccc23)c(C)c1 | x | u | u | x | -26
CN1c2cc(O)c(N=NC(N)=O)cc2CC1S(=O)(=O)O (stereo not given) | x | -3% | x | x | x
COC(=O)[C@@]1(Cc2ccc(F)cc2)[C@H]2c3cc(C(=O)N(C)C)n(CCF)c3C[C@H]2CN1C(=O)c1ccccc1 | x | -12% | i | x | -27
N/C(Cc1ccc([N+](=O)[O-])cc1)=N\OC(=O)Cc1ccc(Cl)cc1 | 5% | -2% | i | -10% | -57*
O=C(/C=C/c1ccc2c(c1)OCO2)c1ccc(F)cc1 | -7% | 24% | i | u | -74*
CCOc1ccccc1NC(=O)c1c(NCc2ccc(C)o2)sc2c1CCCCC2 | x | -23% | u | -22% | x
CC(=O)OCCn1c2nc(=O)[nH]c(=O)c-2nc2cc(C)c(C)cc21 | u | x | x | 28µM* | 20
Cc1ccc(S(=O)(=O)NCc2ccc(C(=O)N3CCN(Cc4ccccc4)CC3)cc2)cc1 | 2% | -25% | i | -12% | -79*
CCN(CC(=O)Nc1cc(Cl)ccc1C)CC(=O)NC1CC1 | x | x | i | -8% | -1
C[C@@H](c1ccccc1)N1C[C@@H](COCc2ccccc2)Oc2cc(N3CC[C@@H](N(C)C)C3)ccc2S1(=O)=O | x | 28µM* | 20µM* | x | -12
